PG9 binder = PG9 antibody binding by small molecule. TR-FRET gp120-PG9 antibody binding. inhibition, % at 6.7 µM. 0.43% of 360,000 active; in the data active means inhibition above about 8.5%
GC-A act = GC-A (human) enzyme activation | P16066 | HEK293 GC-A cells, cGMP TR-FRET, EC30 ANP; 0% at EC30 ANP, 100% saturating ANP | activation, % at 10 µM | 0.14% of 370,000 active; in the data active means activation above about 40%
NR1D1 modulator = modulators of human Rev-erb alpha DNA binding; AID 1259318; 0.79% of 370,000 active; Rev-erbα–FITC-DNA binding, fluorescence polarization, 90 min; activity, % at 10 µM; P20393;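 active means activity above about 14%, limit read from the data; passing the limit was not always enough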
NPR2 activator = GC-B (human) receptor activation; P20594; HEK293-GC-B cells, CNP EC30, cGMP TR-FRET; 0% at EC30 CNP, 100% saturating CNP; activation, % at 10 µM; 0.11% of 370,000 active;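 active means activation at 10 µM reaching about 35% in either raw or pattern-adjusted values, limit read from the data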
Target sequence (P20594 whole entry, looked up): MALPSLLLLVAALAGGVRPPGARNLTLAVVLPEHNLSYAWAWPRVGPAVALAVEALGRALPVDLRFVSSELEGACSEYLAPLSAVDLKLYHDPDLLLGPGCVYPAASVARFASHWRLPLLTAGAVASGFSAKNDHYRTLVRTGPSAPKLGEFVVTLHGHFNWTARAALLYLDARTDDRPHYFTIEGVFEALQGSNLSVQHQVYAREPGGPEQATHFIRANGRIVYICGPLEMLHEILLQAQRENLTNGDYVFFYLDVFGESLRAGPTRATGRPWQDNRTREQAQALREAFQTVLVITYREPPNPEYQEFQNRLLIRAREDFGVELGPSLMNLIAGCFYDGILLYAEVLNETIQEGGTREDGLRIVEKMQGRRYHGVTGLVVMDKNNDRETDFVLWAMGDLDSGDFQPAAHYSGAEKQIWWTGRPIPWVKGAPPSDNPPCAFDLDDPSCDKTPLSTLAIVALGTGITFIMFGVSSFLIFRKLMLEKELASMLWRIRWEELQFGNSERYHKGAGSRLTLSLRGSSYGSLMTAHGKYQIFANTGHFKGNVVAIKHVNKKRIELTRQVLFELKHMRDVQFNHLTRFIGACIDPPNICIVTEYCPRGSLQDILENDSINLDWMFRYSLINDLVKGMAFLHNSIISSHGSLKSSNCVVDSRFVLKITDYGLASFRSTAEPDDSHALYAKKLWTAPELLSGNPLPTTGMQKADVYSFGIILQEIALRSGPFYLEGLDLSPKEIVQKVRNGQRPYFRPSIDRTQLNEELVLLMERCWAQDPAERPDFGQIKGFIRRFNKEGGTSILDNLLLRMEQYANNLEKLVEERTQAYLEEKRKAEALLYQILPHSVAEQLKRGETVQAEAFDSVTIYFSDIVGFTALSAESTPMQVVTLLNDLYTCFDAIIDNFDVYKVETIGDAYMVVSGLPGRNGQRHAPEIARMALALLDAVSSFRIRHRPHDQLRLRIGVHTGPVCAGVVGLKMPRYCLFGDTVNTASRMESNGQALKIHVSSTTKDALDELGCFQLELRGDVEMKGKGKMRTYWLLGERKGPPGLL
V-ATPase pHluor = regulators of yeast V-ATPase proton transport | S. cerevisiae, pHLuorin cytosolic pH fluorescence | response, % at 10 µM | 0.37% of 350,000 active | AID 504577; in the data active means response mostly above about 7.3%, no sharp cut-off; inactive means mostly below about 5.4%; further: actives read high
Numbers stand for hits; – = inactive; · = no result shown. Only some compounds are listed: those with a hit (about 1.6% of all), similar ones and a draw of the others.

SMILES | PG9 binder | GC-A act | NR1D1 modulator | NPR2 activator | V-ATPase pHluor
CC1Oc2ccccc2N(CC(=O)N2CCCC2)C1=O (stereo unspecified) | – | – | – | – | 14
COCCNC(=O)/C(C#N)=C/c1cccc(/C=C(\C#N)C(=O)NCCOC)c1 | – | 42 | – | – | –
COc1ccc(N2C(=O)CC(Sc3nnc(-c4ccccc4)o3)C2=O)cc1 (stereo unspecified) | – | – | – | – | –
CCOc1ccc(-c2cc(C(=O)OC)c3n(c2=O)CCC3)cc1 | · | – | – | – | ·
CC(=O)c1sc(NC(=O)CS(=O)(=O)c2ccccc2)nc1-c1ccccc1 | – | – | – | – | 18
Cn1c(=O)[nH]c(=O)c2c1nc(NC1CCCC1)n2Cc1ccccc1 | – | 43.8 | – | – | –
O=c1c2cc3cc(Cl)ccc3nc2ncn1N1CCCCC1 | · | – | – | – | ·
COc1ccc(CC2(CO)CCN(Cc3cccnc3)CC2)cc1 | – | – | – | – | –
Cc1cc(C)cc(NC(=S)N2CCC(NC(=O)C3CC3)CC2)c1 | – | – | – | – | 15
CC(=O)Oc1ccc2c(c1)c(C(C)=O)c(C)n2C | – | – | – | – | 18
CC12CCC(=O)N1C(C(=O)Nc1nc(-c3ccc(F)cc3)cs1)CS2 (stereo unspecified) | – | 46 | – | – | –
COc1ccc(NC(=O)CSc2nnc(C3CC3)n2-c2ccccc2)cc1 | – | – | – | – | –
COc1ccccc1Cn1nnc2c(=O)[nH]c(C3CCN(C(=O)c4ccccc4Cl)CC3)nc21 | – | – | – | 48 | –
CCC(C)C(NC(=O)c1ccccc1NC(=O)c1ccc(OC)cc1)C(=O)NCc1ccco1 (stereo unspecified) | – | – | – | – | –
Cn1c(N/N=C2\CCCc3ccccc32)nc2c1c(=O)n(Cc1ccccc1)c(=O)n2C | – | – | – | – | –
CC12CCC(=O)N1C(C(=O)Nc1nc(-c3ccc(F)c(F)c3)cs1)CS2 (stereo unspecified) | – | 43 | – | – | –
O=C(NC1CCCCN(Cc2ccc(OC(F)(F)F)cc2)C1=O)c1cccc(C(F)(F)F)c1 (stereo unspecified) | · | – | – | – | ·
CCCS(=O)(=O)c1c(S(=O)(=O)CCC)c2ccc(C(N)=O)cn2c1C(=O)c1ccc(OC)cc1 | – | – | – | 56 | –
COc1cccc(NCc2cc(=O)oc3cc(C)c(O)cc23)c1 | – | – | – | – | –
Cc1ccccc1CNC(=O)C1CCC(CNS(=O)(=O)c2cccc3cccnc23)CC1 (stereo unspecified) | · | – | – | – | ·
Cc1ccc(CN2CCCCC(NC(=O)Nc3cccc([N+](=O)[O-])c3)C2=O)cc1 (stereo unspecified) | · | – | – | – | ·
CCC[C@@H]1C[C@@H](C(=O)N[C@@H]([C@H]2O[C@H](SC)[C@H](OP(=O)(O)O)[C@@H](O)[C@H]2O)[C@H](C)Cl)N(C)C1 | · | · | – | · | ·
Cc1cc(C)c(C#N)c(SCC(=O)Nc2cc(C)on2)n1 | – | – | – | – | –
COc1ccc2c(c1)CN1CN(Cc3ccccc3)S(=O)(=O)CC21 (stereo unspecified) | · | – | – | – | ·
CCOC(=O)[C@]12CCCCC/C=C\1N(CCc1ccc(Cl)cc1)C(=O)[C@H]2CC(=O)NCCCOC | · | – | – | – | ·
SMILES | PG9 binder | GC-A act | NR1D1 modulator | NPR2 activator | V-ATPase pHluor
COc1ccccc1N1CCN(CC(=O)c2ccc(F)cc2)CC1 | – | – | – | – | –
CCCc1cc(=O)oc2cc(OCc3nn[nH]n3)ccc12 | – | – | – | – | –
CCCCc1cc(=O)oc2cc(OCc3nn[nH]n3)ccc12 | – | – | – | – | 18
COC(=O)[C@H](CC(C)C)N(CCCc1cn(Cc2ccc(C)cc2)nn1)S(=O)(=O)c1ccc(F)cc1Br | · | – | – | – | ·
O=C(CSc1nnc(COc2ccc(Cl)cc2)o1)OC1CCCCC1 | – | 76 | – | – | –
CCCOC(=O)COC(=O)c1ccccc1NC(=O)c1ccccc1 | – | – | – | – | 20
COc1ccc(Cl)cc1N1C(=O)c2cccnc2C1=O | – | – | – | – | 17.9
CCOc1ccc(CN(C)c2nc(-c3cccnc3)nc3ccccc23)cc1OC | – | – | – | – | 16
CCCCCN1C=CC=C/C1=C\C=C(C#N)C#N | – | – | – | – | –
COc1ccc(CCNC(=O)CCc2nc3ccccc3[nH]2)cc1OC | – | – | – | – | 14
C[C@]12CCC3c4ccc(O)cc4CCC3C1CC[C@@H]2OC(=O)CCC1CCCC1 (stereo partly specified) | · | · | – | · | ·
CCOC(=O)NC[C@@]1(C(=O)OC)CC(=O)N(Cc2ccc(Cl)cc2)[C@@H]1c1ccc(OC)cc1 | · | – | – | – | ·
Cc1ccc(Nc2c(-c3cccnc3)nc3ccc(Br)cn23)cc1 | – | 45.5 | – | 43.7 | –
O=C(Cc1ccccc1)NC1CCCc2c1cnn2-c1ccc(F)cc1F (stereo unspecified) | · | – | – | – | ·
COc1cccc(NCc2cc(=O)oc3cc(-c4ccccc4)c(O)cc23)c1 | – | – | – | – | 21
O=C(Nc1cccc(Cl)c1)OCCN1CCCC12CCC(c1ccccc1)CC2 (stereo unspecified) | · | – | – | – | ·
CCOC(=O)C1=C(COC(=O)Cc2c(F)cccc2Cl)NC(=O)NC1C (stereo unspecified) | – | – | – | 36 | –
Cn1c(=O)c2c(nc(N/N=C3\CCCc4ccccc43)n2Cc2ccc(F)cc2)n(C)c1=O | – | – | – | 50 | –
CC1=CN2C(=N)/C(=C/c3ccc([N+](=O)[O-])o3)C(=O)N=C2S1 | – | – | – | – | 142.8
COc1ccc(S(=O)(=O)N2CCN(c3ncccn3)CC2)cc1 | – | – | – | – | –
Cc1cccc(NC(=O)c2sc(NC(=O)COc3ccccc3)c(C#N)c2C)c1C | – | – | – | – | –
CC(NC(=O)COC(=O)COc1ccc(C(=O)c2ccccc2)cc1)c1ccccc1 (stereo unspecified) | – | 65.1 | – | – | –
COc1ccc(O)c(/C=N/c2nc3ccccc3n2C)c1 | – | – | – | – | 12

Screening data (PubChem)
